# T cruzi growth-1: blocks T. cruzi growth in NIH3T3 culture; T. cruzi beta-gal in NIH3T3, GalScreen luminescence, 90 h; inhibition, % at 8.34 µM; 77,000 tested, 5.9% active; AID 624255;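 active = mean inhibition above about 93%, with at least 55% of replicates each passing it, limit read from the data, passing the limit was not always enough; inconclusive = only one of those two conditions holds; inactive = neither condition holds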
# C diff growth: C. difficile growth inhibition; Clostridium difficile clinical isolate growth, OD600, 24 h; hits give low values; growth activity, negative = inhibition, % at 16 µg/mL (by protocol); 86,000 tested, 0.25% active;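 active = mean growth activity at or below -80% and every replicate also at or below -80%; inconclusive = mean at or below -80% but some replicate above -80%; inactive = mean growth activity above -80%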;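 also: 0% = DMSO wells and -100% = levofloxacin 16 µg/mL wells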
# Pf Dd2 growth: P. falciparum Dd2 growth inhibition; activity change, % at 10 µM; AID 1159554; 94,000 tested, 2.3% active; SYBR Green, 72 h; hits give low values; in the data active = activity change below about -80%; inconclusive = no clear call, values can overlap the other calls
# T cruzi growth-2: Trypanosoma cruzi proliferation inhibition | shares compounds with T cruzi growth-1 | T. cruzi beta-gal in NIH3T3, GalScreen luminescence, 90 h | 5,600 tested, 72% active | AID 651739 | inhibition, % at 8.35 µM;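 active = mean replicate inhibition above about 95% and at least 55% of replicates individually reaching it, limit read from the data; inconclusive = only one of the two criteria is met; inactive = neither criterion is met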
# T cruzi growth-3: blocks T. cruzi growth in NIH3T3 host cells; shares compounds with T cruzi growth-1; T. cruzi beta-gal in NIH3T3, GalScreen luminescence, 90 h; inhibition, % at 2.09 µM; 5,600 tested, 21% active; AID 651740;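 active = mean inhibition above about 95%, with at least 55% of replicates also reaching it, limit read from the data; inconclusive = meets just one of the two conditions; inactive = meets neither condition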;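 also: plate controls were neutral control median for no effect and positive control median for full effect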
# NIH3T3 tox: kills mouse NIH/3T3 fibroblasts; shares compounds with T cruzi growth-1; NIH/3T3 viability, CellTiter-Glo ATP luminescence, 90 h; cytotoxicity (signal decrease), % at 8.35 µM; 5,600 tested, 14% active; AID 651742;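 active = mean signal decrease across replicates above about 35% based on untreated-well scatter, with enough replicates individually passing, limit read from the data; inconclusive = no rule stated though some were filed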;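 also: 0% = median of neutral control wells and 100% = median of positive control wells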
# NIH3T3 tox 2: NIH/3T3 (mouse) viability loss; 5,600 tested, 56% active; inhibition, % at 24.9 µM; AID 651744; shares compounds with T cruzi growth-1; NIH/3T3 viability, CellTiter-Glo ATP luminescence, 90 h;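 active = mean loss of cell viability signal at or above a set limit, and enough replicates individually reaching it; inconclusive = meets only the mean limit or only the replicate share; inactive = meets neither condition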;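 also: 0% = median of neutral control wells and 100% = median of positive control wells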
# * = called active by the depositor; ? = inconclusive; . = not tested or not shown. Hits are enriched below; roughly 6.7% of the tested compounds scored in any of these assays.
SMILES,T cruzi growth-1,C diff growth,Pf Dd2 growth,T cruzi growth-2,T cruzi growth-3,NIH3T3 tox,NIH3T3 tox 2
C[C@H](CO)N1C[C@H](C)[C@@H](CN(C)Cc2ccc3c(c2)OCO3)Oc2ccc(NC(=O)Nc3cccc4ccccc34)cc2CC1=O,109*,8,-29,101*,104*,41*,52*
O=C(C[C@@H]1C[C@@H]2c3cc(NC(=O)C4CCC4)ccc3O[C@@H]2[C@H](CO)O1)NCc1ccccc1,15,.,6,.,.,.,.
COc1ccc2c3c(n(C)c2c1)[C@H](CO)N(C(=O)C1CCCC1)CC31CN(C)C1,.,-2,-60,.,.,.,.
O=C(C[C@@H]1CC[C@H]2[C@@H](COC[C@H](O)CN2C(=O)Nc2cccc(Cl)c2)O1)NCc1ccccc1F,119*,49,24,61,-20,4,24
C[C@@H]1CN([C@H](C)CO)S(=O)(=O)c2ccc(-c3ccncc3)cc2O[C@H]1CN(C)Cc1ccccc1,?,-5,-59,98*,100*,60*,94*
C[C@@H]1CN([C@@H](C)CO)C(=O)c2cc(NC(=O)NC3CCCCC3)ccc2O[C@@H](C)CCCCO[C@H]1CN(C)C(=O)Nc1cccc2ccccc12,53,-3,-52,.,.,.,.
Cc1ccc(-c2cnc3c(c2)C(=O)N([C@@H](C)CO)C[C@H](C)[C@@H](CN(C)CC2CCCC2)O3)cc1,103*,3,-69,108*,43,?,105*
COc1ccc(CN(C)C[C@H]2OCCCC[C@H](C)Oc3ccc(NC(=O)Nc4ccc(OC)cc4)cc3C(=O)N([C@H](C)CO)C[C@H]2C)cc1,106*,.,-61,103*,57,21,25*
COCC(=O)Nc1ccc2c(c1)[C@@H]1C[C@H](CC(=O)NC3CCCCC3)O[C@@H](CO)[C@@H]1O2,0,.,5,.,.,.,.
COc1ccc2c3c(n(C)c2c1)[C@@H](CO)NCC31CCN(Cc2cc(F)ccc2F)CC1,.,8,-78,.,.,.,.
O=C(Nc1ccccc1F)N1CCCCN2[C@H](C1)[C@H](c1ccc(C#Cc3ccccc3)cc1)[C@@H]2CO,69,-5,-26,.,.,.,.
COc1ccc(C#Cc2ccc([C@@H]3[C@@H](CO)N4CCCCN(C(=O)Nc5ccc(F)cc5)C[C@H]34)cc2)cc1,116*,32,-68,97*,120*,123*,105*
COc1ccccc1-c1ccc2c(c1)O[C@H](CN(C)C)[C@H](C)CN([C@@H](C)CO)S2(=O)=O,75,-1,-2,.,.,.,.
OC[C@@H]1[C@H](c2ccc(-c3ccccc3)cc2)[C@H]2CN(Cc3cncnc3)CCCCN12,101*,-3,6,?,80,13,53*
N#Cc1cccc(-c2ccc([C@@H]3[C@@H](CO)N4CCCCN(C(=O)Nc5ccccc5)C[C@@H]34)cc2)c1,108*,16,0,107*,70,42*,93*
COc1ccc2c3c([nH]c2c1)[C@@H](CO)N(Cc1nccs1)CC31CN(Cc2nccs2)C1,.,6,-37,.,.,.,.
C[C@@H]1CN([C@H](C)CO)C(=O)Cc2cc(N(C)C)ccc2O[C@H]1CN(C)Cc1ccc(C(=O)O)cc1,22,-1,43,.,.,.,.
N#Cc1ccc(-c2ccc(C3[C@H]4CNC[C@@H]3N4C(=O)NC3CCCCC3)cc2)cc1 (stereo partly drawn),.,10,-9,.,.,.,.
CCC(=O)N1[C@H](CN(C)C(C)=O)[C@@H](c2ccc(-c3cccnc3)cc2)[C@@H]1CO,13,-1,-5,.,.,.,.
Cc1ccc(-c2ccc([C@H]3[C@@H](CO)N4CCCCN(S(=O)(=O)c5cccc(C)c5)C[C@@H]34)cc2)cc1,85,-5,-46,.,.,.,.
CN(C)C(=O)c1cccc(-c2ccc([C@@H]3[C@@H](C#N)N(C(=O)C4CCC4)[C@H]3CO)cc2)c1,73,-3,14,.,.,.,.
C[C@H](O)C#Cc1cnc2c(c1)C(=O)N([C@H](C)CO)C[C@H](C)[C@H](CN(C)C(=O)Nc1ccc(F)cc1)O2,-18,.,20,.,.,.,.
COCC(=O)N(C)C[C@@H]1Oc2cc(C#Cc3ccccc3)ccc2S(=O)(=O)N([C@@H](C)CO)C[C@H]1C,?,-17,-75,60,34,-6,21
O=C(Cc1ccncc1)N1CC(=O)N2[C@H](C1)[C@@H](c1ccc(C3=CCCC3)cc1)[C@@H]2CO,.,-3,12,.,.,.,.
Cc1ccc(S(=O)(=O)N2C[C@H](O)COC[C@@H]3O[C@@H](CC(=O)N[C@@H]4CCN(Cc5ccccc5)C4)CC[C@H]32)cc1,13,.,-25,.,.,.,.
SMILES,T cruzi growth-1,C diff growth,Pf Dd2 growth,T cruzi growth-2,T cruzi growth-3,NIH3T3 tox,NIH3T3 tox 2
COc1ccc(-c2ccc([C@H]3[C@@H](CO)N4CCCCN(C(=O)NC(C)C)C[C@H]34)cc2)cc1,104*,-2,-16,110*,77,-10,85*
COc1ccc(-c2ccc([C@@H]3[C@H]4CN(C(=O)NC(C)C)CCCCN4[C@H]3CO)cc2)cc1,69,1,11,.,.,.,.
Cc1cccc(-c2ccc([C@H]3[C@@H](CO)N4CCCCN(Cc5cncnc5)C[C@@H]34)cc2)c1,106*,-4,7,95*,85,37*,102*
COCC#Cc1ccc([C@H]2[C@H]3CN(Cc4cccnc4)CCCCN3[C@H]2CO)cc1,48,.,-14,.,.,.,.
COc1ccccc1C#Cc1ccc([C@H]2[C@H]3CN(C(=O)C4CCCC4)CCCCN3[C@H]2CO)cc1,114*,11,27,88,87,9,54*
O=S(=O)(c1ccccc1)N1CCCCN2[C@H](CO)[C@@H](c3ccc(C#Cc4cccnc4)cc3)[C@H]2C1,?,6,-37,110*,62,25,79*
O=C(c1ccccc1F)N1CC[C@H]2[C@H](CO)Nc3ccc(-c4cccc(F)c4)cc3[C@H]21,37,-3,5,.,.,.,.
C[C@@H]1CN([C@@H](C)CO)C(=O)c2cc(NC(=O)Nc3ccccc3)ccc2O[C@H]1CN(C)Cc1ccc(Oc2ccccc2)cc1,58,10,-13,.,.,.,.
C/C=C/c1ccc([C@H]2[C@@H](CO)N(S(=O)(=O)c3cccc(F)c3)[C@H]2C#N)cc1,111*,-6,-13,91,93,-8,26
CCCNC(=O)C[C@@H]1CC[C@@H]2[C@H](COc3ccc(NC(=O)c4cccc(C(F)(F)F)c4)cc3C(=O)N2C)O1,-10,2,-25,.,.,.,.
CC(C)NC(=O)Nc1ccc2c(c1)C(=O)N([C@@H](C)CO)C[C@H](C)[C@@H](CN(C)Cc1ccc3c(c1)OCO3)OCCCC[C@@H](C)O2,59,2,-41,.,.,.,.

# Screening data (PubChem BioAssay)
